Experimental findings from publication PMC7819943, “Rice protein-binding microarrays: a tool to detect cis-acting elements near promoter regions in rice” are described below.

In all, about 68,000 sequences were measured (“fluorescence intensity (a.u.)”: median about 9,100, highest 2% from about 16,000 on). Shown is part of a subset that was picked to be rich in the highest values.

Chain of OsWRKY34 (Q0JBA9 entry or part of it): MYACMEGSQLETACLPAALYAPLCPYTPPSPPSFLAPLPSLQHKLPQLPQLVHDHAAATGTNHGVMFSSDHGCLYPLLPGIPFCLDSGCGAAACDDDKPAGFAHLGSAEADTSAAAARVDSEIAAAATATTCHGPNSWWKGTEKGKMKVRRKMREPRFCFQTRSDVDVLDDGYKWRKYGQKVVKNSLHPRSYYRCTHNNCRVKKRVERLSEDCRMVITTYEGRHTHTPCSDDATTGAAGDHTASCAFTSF

The test deals with OsWRKY34 (Oryza sativa, UniProt Q0JBA9 1-250). In words: protein-binding microarray (RPBM); PBS, 2% BSA, 51.3 ng/ul salmon testes DNA, 50 uM zinc acetate, 200 nM TF, 25 C, 1 h; high values mean tight binding. Conditions: protein: recombinant; tags: N-terminal polyhistidine and DsRed monomer fusion (pET32a); label: CyDye5-dUTP incorporated in the synthesized complementary strand; 3' TTTTT single-stranded linker to array surface; dsDNA, one strand shown. In a few lines:
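Using Ni–NTA, transcription factors fused N-terminally to polyhistidine and DsRed were purified after expression in E. coli BL21-CodonPlus. These were incubated at 200 nM with a blocked, double-stranded custom Agilent array for 1 h at 25 °C in a buffer containing 50 µM zinc acetate, and the array was washed. The binding signal is per-feature fluorescence intensity (arbitrary units) on an Axon 4000B scanner.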
For the sequence “AACAAAAGCACCCCTGTCCGATCCTATATTTGTTGCAGTTCGGAGTCACCTAGTGCAG”, the binding signal was 9240 fluorescence intensity (a.u.). As for “GCTTGGTCCATACCTTGTTTTCCTATCATCCACTGTCAATCGGAGTCACCTAGTGCAG”, the figure is 9390 fluorescence intensity (a.u.). Consider “GTCTGAGTACACTTCTGAGGCTTCTTTGGTCGTTTTGGCCCGGAGTCACCTAGTGCAG”, for which the binding signal was 9790 fluorescence intensity (a.u.).

Regarding “TTCCTTTTTTTATGCAACTTTGACAAGCCTAATAGATATACGGAGTCACCTAGTGCAG”, the binding signal is 8500 fluorescence intensity (a.u.). For the sequence “CATTATCGTCGTCGTCGTCGTCGTAGTCATGTCGTGGGGCCGGAGTCACCTAGTGCAG”, the binding signal is 8180 fluorescence intensity (a.u.). “CGGAGGGAGGCGGAGGCGGTGGTGGTGGTGGTGGTGCCGGCGGAGTCACCTAGTGCAG”: the binding signal was 12500 fluorescence intensity (a.u.).

Turning to “TGTGGGTGGGGTTATTTTTTCTTCGTTTTCCTATTTACGACGGAGTCACCTAGTGCAG”, the binding signal is 15700 fluorescence intensity (a.u.). Take “TTTGGTTGCTTGCCTTCTTTATCGGCAAAATTTGCTATAGCGGAGTCACCTAGTGCAG”: the binding signal was 8970 fluorescence intensity (a.u.).

With “TCCTCTTTTTGCTGGCTTTCTGTTGACTGTTATTTTATTTCGGAGTCACCTAGTGCAG”, the binding signal was 17100 fluorescence intensity (a.u.). For the sequence “GCTGGAGGGGCTGGGGTATGTTCTTTTTGTATATGACGTTCGGAGTCACCTAGTGCAG”, the binding signal is 20300 fluorescence intensity (a.u.).

With “ATTTAGGGAAATTATAACCATGCCACTCTGTCGTGTTTTCCGGAGTCACCTAGTGCAG”, the binding signal is 9180 fluorescence intensity (a.u.). As to “GCTCCATCTCTCGTCTCGCGCTTCACTCCACATCTGTTTCCGGAGTCACCTAGTGCAG”, the binding signal was 18300 fluorescence intensity (a.u.). Regarding “TTTAGTATATAAAAGATTATAGGGGAGGTTCATTACTTTCCGGAGTCACCTAGTGCAG”, the binding signal was 8410 fluorescence intensity (a.u.). Turning to “GGCTCAACAAATAATGTGAAGATCTCTCATTTTCATTTTCCGGAGTCACCTAGTGCAG”, the binding signal is 8050 fluorescence intensity (a.u.). Turning to “TATATTTTAATATTTTAATGTATGACGTCGTTGACTTTTTCGGAGTCACCTAGTGCAG”, the binding signal was 13800 fluorescence intensity (a.u.).

For “ACGCCGCCGTTGCACTTCTCTGCACGCCATTGATCCGATCCGGAGTCACCTAGTGCAG”, the binding signal was 8480 fluorescence intensity (a.u.). With “ACCCCGACCATCTCCCACCATCGGAGGAGACGCTCAAACTCGGAGTCACCTAGTGCAG”, the binding signal is 8340 fluorescence intensity (a.u.). As for “TTCCGGCCCGCGTTCTTTTTGAAGTCCAGTTTACGTCCTTCGGAGTCACCTAGTGCAG”, the binding signal was 10800 fluorescence intensity (a.u.). Turning to “CCACGACACCGCTTCCAGCCCACGCAACCCTCGAACAATGCGGAGTCACCTAGTGCAG”, the binding signal was 8170 fluorescence intensity (a.u.). Consider “GTTTCAAAATGTTTGACACCGTTGACTTTTTAGTACGTGTCGGAGTCACCTAGTGCAG”, for which the binding signal is 22500 fluorescence intensity (a.u.). Consider “AAATATCAACCACATGCTCCTACTTCTATGGAAATTGATTCGGAGTCACCTAGTGCAG”, for which the binding signal was 10400 fluorescence intensity (a.u.). The figure for “TGTTGATTTTTTAAAATATGTTTGACCGTTCGTCTTATTCCGGAGTCACCTAGTGCAG” is 10700 fluorescence intensity (a.u.); for “GATGCGCGCGAACGGAGACGACGGGGTAGGGTGGGGAGGGCGGAGTCACCTAGTGCAG” it is 12300 fluorescence intensity (a.u.); for “CTCGGGAGAGGGGAGGCGTAGATTCTTCTGTTGCTTCAGTCGGAGTCACCTAGTGCAG” it is 10300 fluorescence intensity (a.u.).

For “CTGCTGCCGCCGCCTCCTGGCCGCCGCCGCGGCGAGCGCGCGGAGTCACCTAGTGCAG”, the binding signal was 8280 fluorescence intensity (a.u.). Consider “AACACCACGCCGCGCGCTCCACGGCAACGCAACGCAGGAACGGAGTCACCTAGTGCAG”, for which the binding signal was 8720 fluorescence intensity (a.u.). Turning to “CACAGATCATTACACACTGTTTGAGCATCTCTCTATTCCTCGGAGTCACCTAGTGCAG”, the binding signal is 8320 fluorescence intensity (a.u.). As for “CGGCGGAGGAGGAGGAGGAGGGGTGGGGAAGAAGAGGGGACGGAGTCACCTAGTGCAG”, the binding signal is 22800 fluorescence intensity (a.u.). On to “CTCTGACCATATATCACGTTCTACGTCCAGGTCAAATCACCGGAGTCACCTAGTGCAG”, for which the binding signal was 8730 fluorescence intensity (a.u.). Consider “ATTTGATGCCGTTGACTTTTTTAAATATGTTTAACCGTTCCGGAGTCACCTAGTGCAG”, for which the binding signal was 33000 fluorescence intensity (a.u.).

For “CGAGGAGCGGGGTGGGGTCGGAGGCGGGGAGGGAGGACGCCGGAGTCACCTAGTGCAG”, the binding signal is 16100 fluorescence intensity (a.u.). As for “GATGGACATTGTTTGCCATCACCGTCAACGACCGTTGACTCGGAGTCACCTAGTGCAG”, the figure is 12900 fluorescence intensity (a.u.). Take “ACTTTGCTGCCTATTGTAGATTTGTTATAACGTAGTTACTCGGAGTCACCTAGTGCAG”: the binding signal was 10400 fluorescence intensity (a.u.).

As for “GGTTTTAAAGGGGTTCCATACACGTATGATAATAAGAGACCGGAGTCACCTAGTGCAG”, the binding signal is 8180 fluorescence intensity (a.u.). “AGTTTTTGCTTGTAACGTTTCACCACTCGTCTTATTCAAACGGAGTCACCTAGTGCAG”: the binding signal was 8340 fluorescence intensity (a.u.).

For “ACCATCACTTTTACTCTCTTTCTGCCTTAAAATCTCAATACGGAGTCACCTAGTGCAG”, the binding signal is 8590 fluorescence intensity (a.u.). As to “ATTTTCGTGTTATTTTTGGTTCTGGTTGATTGATCGATTTCGGAGTCACCTAGTGCAG”, the binding signal is 12900 fluorescence intensity (a.u.). Regarding “ATACTCGAGATGGGCGCTTGGTACTTGCATGTTTCCATTCCGGAGTCACCTAGTGCAG”, the binding signal was 8680 fluorescence intensity (a.u.).

For “GTGAGGACGGCCTGCGGGTGCATGCGGGCGCAACAAGTAGCGGAGTCACCTAGTGCAG”, the binding signal is 17500 fluorescence intensity (a.u.). On to “GCTGTTGACTTTTTCTCACGTGATTGACCTTTCGTCTTATCGGAGTCACCTAGTGCAG”, for which the binding signal was 28400 fluorescence intensity (a.u.). For the sequence “TTTCAAAATATTTGACTCCGTTGATTTTTTTAGCACATGTCGGAGTCACCTAGTGCAG”, the binding signal was 9070 fluorescence intensity (a.u.). With “ACATCCTTCTGGGTTGATTTTTTTCTATAGAGGGGTAGGTCGGAGTCACCTAGTGCAG”, the binding signal was 8590 fluorescence intensity (a.u.).

Take “TATCTTATCAGGTCTCGTCTTCTTTAATCCAACCCTTGTTCGGAGTCACCTAGTGCAG”: the binding signal is 8680 fluorescence intensity (a.u.). As for “CTCCCTCCCACTCCCCTTTTCGTAATTCCTTCCGCGCTTTCGGAGTCACCTAGTGCAG”, the figure is 8150 fluorescence intensity (a.u.). Consider “CGCCACCGTCCTGCTCACCGGCGTTCCGCCGGAACGACTTCGGAGTCACCTAGTGCAG”, for which the binding signal is 9640 fluorescence intensity (a.u.). For the sequence “AGCCACGACCCAATCTTCGCTGCGGTTGACTTTAAATTAACGGAGTCACCTAGTGCAG”, the binding signal is 9760 fluorescence intensity (a.u.). On to “GGTGGAGGCGGGCGCGGTGGAGGCGGGGAGGAAGGGGAGCCGGAGTCACCTAGTGCAG”, for which the binding signal was 15100 fluorescence intensity (a.u.). Consider “CGTGCCGCCGCCGCCGCCGCCATCCTCCGGCAACAACGGCCGGAGTCACCTAGTGCAG”, for which the binding signal was 9650 fluorescence intensity (a.u.). Turning to “CGGTTCTTGTCGTAGAAAGCTCCGTGTTATCGTTTATATTCGGAGTCACCTAGTGCAG”, the binding signal is 8090 fluorescence intensity (a.u.). Regarding “GGGCGGGTTTGGATTTTTATTTGGTTTTCCTATGGAGTCCCGGAGTCACCTAGTGCAG”, the binding signal is 17800 fluorescence intensity (a.u.). Take “TATATCCTATCTCTCACTTCACTCATATAGTGGTTAACTCCGGAGTCACCTAGTGCAG”: the binding signal is 9570 fluorescence intensity (a.u.). “CGGTGAGGGGTGGACTGGGAGTGCGTGGGTGGGTGTGATGCGGAGTCACCTAGTGCAG”: the binding signal was 13400 fluorescence intensity (a.u.). The figure for “CATTAATTCCAACATATAGTACTCCGCCATTTTGACTCGCCGGAGTCACCTAGTGCAG” is 8640 fluorescence intensity (a.u.).

Turning to “CTTTTTGTTTTGGCCTTGACGTCGTGTTCACCGCCTCTACCGGAGTCACCTAGTGCAG”, the binding signal was 11800 fluorescence intensity (a.u.). Turning to “ACTTCTTTAGGCGTTGACTTCTCCCTTTTCCTTTACTATTCGGAGTCACCTAGTGCAG”, the binding signal was 14800 fluorescence intensity (a.u.).
